# Measured values from ChEMBL document CHEMBL5606458, “ASAP - ZIKV NS2B-NS3 protease fluorescence single point” (2024).
# About 160 (5.9%) of roughly 2,700 compounds showed an effect of 50% or more. Shown is part of a subset that was picked to be rich in strong results.
# Biological target: Nonstructural protein 3 (Zika virus) (UniProt A0A024AXB9)
# [1] = PRVABC59, Concentration 50.0 uM, Number of replicates 1.0
# [2] = PRVABC59, Concentration 15.0 uM, Number of replicates 1.0
# Nonstructural protein 3 (Zika virus), sequence (A0A024AXB9 as listed by the source): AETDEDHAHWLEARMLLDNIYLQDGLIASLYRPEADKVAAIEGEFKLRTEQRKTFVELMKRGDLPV
smiles,measurement,setting,value
COc1ccc(S(=O)(=O)N[C@H]2CC[C@H](C(=O)Nc3nc4ccccc4s3)CC2)cc1,inhibition,"PRVABC59, Concentration 49.5 uM, Number of replicates 2.0, Standard deviation 1.516279405300169 %",4.79%
same,inhibition,"PRVABC59, Concentration 99.01 uM, Number of replicates 2.0, Standard deviation 2.0429029287446374 %",5.82%
same,inhibition,"PRVABC59, Concentration 198.0 uM, Number of replicates 2.0, Standard deviation 2.7145967477005732 %",5.18%
O=Cc1ccc(N2CCC(C(=O)N3CCC[C@H]3c3cccc(F)c3)CC2)cc1,inhibition,[1],24.6%
Cc1cc(CO)c2cccc(NC(=O)C3CC(N)C3)c2n1 (configuration not stated),inhibition,"PRVABC59, Concentration 49.95 uM, Number of replicates 2.0, Standard deviation 0.17303270644971713 %",56.1%
same,inhibition,"PRVABC59, Concentration 99.9 uM, Number of replicates 2.0, Standard deviation 0.6659229038704304 %",84.7%
Cc1cc(CO)c2cccc(NC(=O)[C@@H]3C[C@@H](O)CN3)c2n1,inhibition,"PRVABC59, Concentration 49.95 uM, Number of replicates 2.0, Standard deviation 2.1728568355691875 %",17%
same,inhibition,"PRVABC59, Concentration 99.9 uM, Number of replicates 2.0, Standard deviation 5.153634365263829 %",23.7%
Cc1cc(CO)c2cccc(CC(=O)N3CCC(CN)CC3)c2n1,inhibition,"PRVABC59, Concentration 49.95 uM, Number of replicates 2.0, Standard deviation 0.5547725606279245 %",25.3%
same,inhibition,"PRVABC59, Concentration 99.9 uM, Number of replicates 2.0, Standard deviation 0.00508999060096365 %",39.1%
Cc1cc(CO)c2cccc(NC(=O)C3CNC3)c2n1,inhibition,"PRVABC59, Concentration 99.9 uM, Number of replicates 2.0, Standard deviation 0.20878200053144555 %",-2.49%
Cc1cc(CO)c2cccc(NC(=O)C3CCC(CN)CC3)c2n1 (configuration not stated),inhibition,"PRVABC59, Concentration 49.95 uM, Number of replicates 2.0, Standard deviation 1.4301713707436838 %",93.7%
same,inhibition,"PRVABC59, Concentration 99.9 uM, Number of replicates 2.0, Standard deviation 0.5018131910126516 %",92.3%
Cc1cc(CO)c2cccc(NC(=O)CNC3CC3)c2n1,inhibition,"PRVABC59, Concentration 49.95 uM, Number of replicates 2.0, Standard deviation 1.7513317050958486 %",17.8%
same,inhibition,"PRVABC59, Concentration 99.9 uM, Number of replicates 2.0, Standard deviation 1.7111876748261923 %",28.9%
Cc1cc(CO)c2cccc(NC(=O)C3CCC(N)CC3)c2n1 (configuration not stated),inhibition,"PRVABC59, Concentration 49.95 uM, Number of replicates 2.0, Standard deviation 0.4998117214705663 %",93.2%
same,inhibition,"PRVABC59, Concentration 99.9 uM, Number of replicates 2.0, Standard deviation 0.37327676699721984 %",95.4%
Cc1cc(CO)c2cccc(NC(=O)C3CCN(C)CC3)c2n1,inhibition,"PRVABC59, Concentration 49.95 uM, Number of replicates 2.0, Standard deviation 2.9039680698338874 %",1.89%
same,inhibition,"PRVABC59, Concentration 99.9 uM, Number of replicates 2.0, Standard deviation 2.0814932575907883 %",29.5%
Cc1cc(CO)c2cccc(NC(=O)[C@@H]3CCCC[C@H]3C(=O)O)c2n1,inhibition,"PRVABC59, Concentration 49.95 uM, Number of replicates 2.0, Standard deviation 1.6258787445174738 %",3.41%
same,inhibition,"PRVABC59, Concentration 99.9 uM, Number of replicates 2.0, Standard deviation 1.31977157857946 %",10.8%
CCCCCN(CCCCC)C(=O)C1CCN(c2ccc(C=O)cc2)CC1,inhibition,[1],26.1%
O=Cc1ccc(N2CCC(C(=O)Nc3c(F)cc(F)cc3Cl)CC2)cc1,inhibition,[1],23.6%
COc1cc2c(cc1NC(=O)c1cc(Cl)ccc1NS(=O)(=O)c1ccc(Oc3ccccc3Cl)cc1)oc1ccccc12,inhibition,[2],36.2%
O=C(Nc1ncccc1C(F)(F)F)c1cc(Cl)ccc1NS(=O)(=O)c1ccc(Oc2ccccc2Cl)cc1,inhibition,[2],25.1%
Cn1cc(NC(=O)c2cccc3ncccc23)cn1,inhibition,"PRVABC59, Concentration 49.5 uM, Number of replicates 2.0, Standard deviation 3.392303236065074 %",-6.29%
same,inhibition,"PRVABC59, Concentration 99.01 uM, Number of replicates 2.0, Standard deviation 4.211868261497117 %",-5.3%
same,inhibition,"PRVABC59, Concentration 198.0 uM, Number of replicates 2.0, Standard deviation 3.7498965706755105 %",-3.61%
O=Cc1ccc(N2CCC(C(=O)N3CCN(CCOCCO)CC3)CC2)cc1,inhibition,[1],21.2%
COc1ccc([C@H](C)NC(=O)c2cc(Cl)ccc2NS(=O)(=O)c2ccc(Oc3ccccc3Cl)cc2)cc1,inhibition,[2],35.3%
O=Cc1ccc(N2CCC(C(=O)Nc3ccc(Cl)nc3Cl)CC2)cc1,inhibition,[1],20.5%
c1cnc2c(C3CCN(Cc4ccc5[nH]cnc5c4)CC3)c[nH]c2c1,inhibition,"PRVABC59, Concentration 49.5 uM, Number of replicates 2.0, Standard deviation 2.816135776094685 %",1.64%
same,inhibition,"PRVABC59, Concentration 99.01 uM, Number of replicates 2.0, Standard deviation 1.9941147484327908 %",7.38%
same,inhibition,"PRVABC59, Concentration 198.0 uM, Number of replicates 2.0, Standard deviation 0.19707731493778816 %",19.3%
CC(C)(C)c1ccc(S(=O)(=O)N2CCN(C(=O)c3cc(Cl)ccc3NS(=O)(=O)c3ccc(Oc4ccccc4Cl)cc3)CC2)cc1,inhibition,[2],14.3%
COc1ccc(S(=O)(=O)n2nc(OC(=O)c3ccccc3)cc2N)cc1,inhibition,"PRVABC59, Concentration 49.5 uM, Number of replicates 2.0, Standard deviation 0.018531126353269887 %",99.1%
same,inhibition,"PRVABC59, Concentration 99.01 uM, Number of replicates 2.0, Standard deviation 0.03874003445206144 %",99.1%
same,inhibition,"PRVABC59, Concentration 198.0 uM, Number of replicates 2.0, Standard deviation 0.035373681367799316 %",99%
COc1ccc(S(=O)(=O)Nc2ccc(C(=O)O)cc2)cc1,inhibition,"PRVABC59, Concentration 49.5 uM, Number of replicates 2.0, Standard deviation 1.0137935505852833 %",2.03%
same,inhibition,"PRVABC59, Concentration 99.01 uM, Number of replicates 2.0, Standard deviation 1.063246976754026 %",4.7%
same,inhibition,"PRVABC59, Concentration 198.0 uM, Number of replicates 2.0, Standard deviation 1.989546367228998 %",3.61%
COc1ccc(S(=O)(=O)N2CCC(C(=O)Nc3nc4ccccc4s3)CC2)cc1,inhibition,"PRVABC59, Concentration 49.5 uM, Number of replicates 2.0, Standard deviation 3.281212488466362 %",4.02%
same,inhibition,"PRVABC59, Concentration 99.01 uM, Number of replicates 2.0, Standard deviation 0.8753020409515783 %",5.17%
same,inhibition,"PRVABC59, Concentration 198.0 uM, Number of replicates 2.0, Standard deviation 6.6794445217114635 %",7.79%
CN(Cc1cccc(F)c1F)C(=O)c1cc(Cl)ccc1NS(=O)(=O)c1ccc(Oc2ccccc2Cl)cc1,inhibition,[2],31.2%
CC(C)CCN(CCC(C)C)C(=O)c1cc(Cl)ccc1NS(=O)(=O)c1ccc(Oc2ccccc2Cl)cc1,inhibition,[2],18.8%
CS(=O)(=O)c1ccc(O)c(NC(=O)c2cc(Cl)ccc2NS(=O)(=O)c2ccc(Oc3ccccc3Cl)cc2)c1,inhibition,[2],32.3%
